# Results: the supplement of paper PMC8728848
# Only a selection was taken, and the strongest signals are over-represented in it overall.
# B1: AT5G01260(PC)(40) (Arabidopsis thaliana), Q9LFB0 (protein)
# chain: MIGIGRTLTSSSPSKIILEDLPPGIYRYGTEIFTSVPRKTFHHIKFLRLDSAQSSRILKPVPLRSSSIKDSQVNVEDEEIEASNKTVRVRFQLRKECVFGEHFFIVGDDPVFGGLWDPETALPLNWSDGNVWTVDLDLPVGRLVEFKLLLKAQTGEILWQPGPNRALETWETNKTIRICEDWDNADLQMMIEEDFVPYTNISSIGSEDEDEVLGSVQQNSSVVAVENAGYVSDESAQNSSFSIQSEKTMEPSNGALTAREVIKEAMFTEEESPVLVPGLIPLSDLDNEQVEVINEGKAETFPEVDKKQEPKAERNKKAKVKAISLFEKSEQEAVKSVEQRQYNAVEEEQQRLETEPLGTPDVLFENDIQWGRRTLYKLLSNFRLF
# Legend:
# Experiment in all cases: glycan array binding signal (z-score within array); higher = stronger binding
# Conditions in all cases: glycan notation: IUPAC condensed, linker removed
# [1] = target: Fuc(a1-2)Gal(b1-3)GalNAc(b1-3)Gal
# In short: (§1)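 Glycan array data were curated from 3228 arrays in the Consortium for Functional Glycomics database and kept only where the protein sequence was available. Glycan names were converted to IUPAC-condensed notation, and columns mapping to the same glycan were averaged. The binding signal is a within-array Z-score, averaged across arrays of the same protein sequence at different concentrations or buffers and across linkers. Negative Z-scores can be read as non-binding.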
# Fuc(a1-2)Gal(b1-3)GlcNAc = target: Fuc(a1-2)Gal(b1-3)GlcNAc
# In short: as §1
# [2] = target: Fuc(a1-2)Gal(b1-3)GlcNAc(b1-3)[Gal(b1-4)GlcNAc(b1-6)]Gal(b1-4)Glc
# In short: as §1
# [3] = target: Fuc(a1-2)Gal(b1-4)GlcNAc(b1-3)Gal(b1-4)GlcNAc(b1-3)Gal(b1-4)GlcNAc
# In short: as §1
# [4] = target: Fuc(a1-2)Gal(b1-4)[Fuc(a1-3)]GlcNAc
# In short: as §1
# [5] = target: Fuc(a1-2)Gal(b1-4)[Fuc(a1-3)]GlcNAc(b1-2)[Fuc(a1-2)Gal(b1-4)[Fuc(a1-3)]GlcNAc(b1-4)]Man(a1-3)[Fuc(a1-2)Gal(b1-4)[Fuc(a1-3)]GlcNAc(b1-2)Man(a1-6)]Man(b1-4)GlcNAc(b1-4)GlcNAc
# In short: as §1
# [6] = target: Fuc(a1-2)[Gal(a1-3)]Gal(b1-3)GlcNAc
# In short: as §1
# [7] = target: Fuc(a1-2)[Gal(a1-3)]Gal(b1-4)GlcNAc(b1-2)Man
# In short: as §1
# [8] = target: Fuc(a1-2)[Gal(a1-3)]Gal(b1-4)GlcNAc(b1-6)GalNAc
# In short: as §1
# [9] = target: Fuc(a1-2)[GalNAc(a1-3)]Gal(b1-4)GlcNAc(b1-2)Man(a1-3)[Fuc(a1-2)[GalNAc(a1-3)]Gal(b1-4)GlcNAc(b1-2)Man(a1-6)]Man(b1-4)GlcNAc(b1-4)GlcNAc
# In short: as §1
# [10] = target: Fuc(a1-2)[GalNAc(a1-3)]Gal(b1-4)GlcNAc(b1-6)GalNAc
# In short: as §1
# [11] = target: Fuc(a1-2)[GalNAc(a1-3)]Gal(b1-4)[Fuc(a1-3)]GlcNAc(b1-3)GalNAc
# In short: as §1
# [12] = target: Fuc(a1-3)[Gal(b1-4)]GlcNAc(b1-3)Gal(b1-3)[Fuc(a1-4)]GlcNAc
# In short: as §1
# [13] = target: Fuc(a1-3)[Gal(b1-4)]GlcNAc(b1-3)Gal(b1-4)[Fuc(a1-3)]GlcNAc
# In short: as §1
# [14] = target: Fuc(a1-3)[Gal(b1-4)]GlcNAc(b1-3)Gal(b1-4)[Fuc(a1-3)]GlcNAc(b1-3)Gal(b1-4)[Fuc(a1-3)]GlcNAc
# In short: as §1
# [15] = target: Fuc(a1-3)[GalNAc(b1-4)]GlcNAc
# In short: as §1
# [16] = target: Gal(a1-3)Gal(b1-3)[Fuc(a1-4)]GlcNAc(b1-2)Man(a1-3)[Gal(a1-3)Gal(b1-3)[Fuc(a1-4)]GlcNAc(b1-2)Man(a1-6)]Man(b1-4)GlcNAc(b1-4)GlcNAc
# In short: as §1
# [17] = target: Gal(a1-3)Gal(b1-4)GlcNAc(b1-6)GalNAc
# In short: as §1
# Gal(a1-3)GalNAc = target: Gal(a1-3)GalNAc
# In short: as §1
# [18] = target: Gal(a1-3)[Gal(a1-4)]Gal(b1-4)GlcNAc
# In short: as §1
# Gal(a1-4)Gal(b1-4)Glc = target: Gal(a1-4)Gal(b1-4)Glc
# In short: as §1
# [19] = target: Gal(b1-3)GalNAc(b1-4)Gal(b1-4)Glc
# In short: as §1
# [20] = target: Gal(b1-3)GlcNAc(b1-2)Man(a1-3)[Gal(b1-3)GlcNAc(b1-2)Man(a1-6)]Man(b1-4)GlcNAc(b1-4)GlcNAc
# In short: as §1
# [21] = target: Gal(b1-3)GlcNAc(b1-6)[Gal(b1-3)]GalNAc
# In short: as §1
# Gal(b1-3)GlcNAc6S = target: Gal(b1-3)GlcNAc6S
# In short: as §1
# [22] = target: Gal(b1-3)[Fuc(a1-4)]GlcNAc(b1-2)Man(a1-3)[Gal(b1-3)[Fuc(a1-4)]GlcNAc(b1-2)Man(a1-6)]Man(b1-4)GlcNAc(b1-4)[Fuc(a1-6)]GlcNAc
# In short: as §1
# [23] = target: Gal(b1-3)[GlcNAc(b1-6)]GalNAc
# In short: as §1
# [24] = target: Gal(b1-4)GalNAc(a1-3)[Fuc(a1-2)]Gal(b1-4)GlcNAc
# In short: as §1
# Gal(b1-4)GlcNAc = target: Gal(b1-4)GlcNAc
# In short: as §1
# [25] = target: Gal(b1-4)GlcNAc(b1-2)Man(a1-3)[GlcNAc(b1-2)Man(a1-6)]Man(b1-4)GlcNAc(b1-4)GlcNAc
# In short: as §1
# [26] = target: Gal(b1-4)GlcNAc(b1-2)[Gal(b1-4)GlcNAc(b1-4)]Man(a1-3)[GlcNAc(b1-4)][Gal(b1-4)GlcNAc(b1-2)[Gal(b1-4)GlcNAc(b1-6)]Man(a1-6)]Man(b1-4)GlcNAc(b1-4)GlcNAc
# In short: as §1
# [27] = target: Gal(b1-4)GlcNAc(b1-2)[Gal(b1-4)GlcNAc(b1-6)]Man(a1-6)[Gal(b1-4)GlcNAc(b1-2)Man(a1-3)]Man(b1-4)GlcNAc(b1-4)GlcNAc
# In short: as §1
# [28] = target: Gal(b1-4)GlcNAc(b1-2)[Gal(b1-4)GlcNAc(b1-6)]Man(a1-6)[Gal(b1-4)GlcNAc(b1-2)Man(a1-3)]Man(b1-4)GlcNAc(b1-4)[Fuc(a1-6)]GlcNAc
# In short: as §1
# [29] = target: Gal3S(b1-4)[Fuc(a1-3)]Glc6S
# In short: as §1
# Gal6S(b1-3)GlcNAc6S = target: Gal6S(b1-3)GlcNAc6S
# In short: as §1
# [30] = target: GalNAc(a1-3)GalNAc(b1-3)Gal(a1-4)Gal(b1-4)Glc
# In short: as §1
# [31] = target: GalNAc(b1-3)Gal(a1-4)Gal(b1-4)GlcNAc
# In short: as §1
# [32] = target: GalNAc(b1-3)Gal(a1-6)Gal(b1-4)Glc
# In short: as §1
# GalNAc(b1-4)GlcNAc = target: GalNAc(b1-4)GlcNAc
# In short: as §1
# [33] = target: GlcNAc(a1-4)Gal(b1-4)GlcNAc(b1-3)Gal(b1-4)Glc
# In short: as §1
# [34] = target: GlcNAc(b1-2)Man(a1-3)[GlcNAc(b1-2)Man(a1-6)]Man(b1-4)GlcNAc(b1-4)GlcNAc
# In short: as §1
# [35] = target: GlcNAc(b1-3)Gal(b1-4)GlcNAc(b1-3)Gal(b1-4)GlcNAc(b1-2)[GlcNAc(b1-3)Gal(b1-4)GlcNAc(b1-3)Gal(b1-4)GlcNAc(b1-6)]Man(a1-6)[GlcNAc(b1-3)Gal(b1-4)GlcNAc(b1-3)Gal(b1-4)GlcNAc(b1-2)Man(a1-3)]Man(b1-4)GlcNAc(b1-4)[Fuc(a1-6)]GlcNAc
# In short: as §1
# [36] = target: GlcNAc(b1-4)[GlcNAc(b1-6)]GalNAc
# In short: as §1
# [37] = target: GlcNAc6S(b1-3)Gal(b1-4)GlcNAc
# In short: as §1
# Neu5Ac(a2-3)Gal = target: Neu5Ac(a2-3)Gal
# In short: as §1
# [38] = target: Neu5Ac(a2-3)Gal(b1-3)GlcNAc(b1-2)Man
# In short: as §1
# [39] = target: Neu5Ac(a2-3)Gal(b1-3)[Neu5Ac(a2-6)]GalNAc
# In short: as §1
# [40] = target: Neu5Ac(a2-3)Gal6S(b1-4)GlcNAc
# In short: as §1
# Neu5Ac(a2-3)GalNAc = target: Neu5Ac(a2-3)GalNAc
# In short: as §1
# [41] = target: Neu5Ac(a2-6)Gal(b1-4)GlcNAc(b1-2)Man(a1-6)[Gal(b1-4)GlcNAc(b1-2)Man(a1-3)]Man(b1-4)GlcNAc(b1-4)GlcNAc
# In short: as §1
# [42] = target: Neu5Ac(a2-6)Gal(b1-4)GlcNAc(b1-3)Gal(b1-4)GlcNAc(b1-2)Man(a1-3)[Neu5Ac(a2-6)Gal(b1-4)GlcNAc(b1-3)Gal(b1-4)GlcNAc(b1-2)Man(a1-6)]GalNAc
# In short: as §1
# [43] = target: Neu5Ac(a2-6)Gal(b1-4)GlcNAc(b1-3)Gal(b1-4)[Fuc(a1-3)]GlcNAc(b1-3)Gal(b1-4)[Fuc(a1-3)]GlcNAc
# In short: as §1
# [44] = target: Neu5Ac(a2-6)Gal(b1-4)GlcNAc(b1-3)[Neu5Ac(a2-6)Gal(b1-4)GlcNAc(b1-6)]GalNAc
# In short: as §1
# [45] = target: Neu5Ac(a2-8)Neu5Ac(a2-8)Neu5Ac
# In short: as §1
# Neu5Ac(b2-6)GalNAc = target: Neu5Ac(b2-6)GalNAc
# In short: as §1
# [46] = target: Neu5Gc(a2-3)Gal(b1-3)GlcNAc
# In short: as §1
binder,measurement,setting,value
B1,glycan array binding signal (z-score),[1],-0.3
same,glycan array binding signal (z-score),Fuc(a1-2)Gal(b1-3)GlcNAc,-0.85
same,glycan array binding signal (z-score),[2],-0.343
same,glycan array binding signal (z-score),[3],-0.994
same,glycan array binding signal (z-score),[4],-0.291
same,glycan array binding signal (z-score),[5],0.175
same,glycan array binding signal (z-score),[6],0.172
same,glycan array binding signal (z-score),[7],-0.675
same,glycan array binding signal (z-score),[8],-0.256
same,glycan array binding signal (z-score),[9],-0.648
same,glycan array binding signal (z-score),[10],-0.387
same,glycan array binding signal (z-score),[11],7.04
same,glycan array binding signal (z-score),[12],0.431
same,glycan array binding signal (z-score),[13],-0.975
same,glycan array binding signal (z-score),[14],1.89
same,glycan array binding signal (z-score),[15],1.78
same,glycan array binding signal (z-score),[16],0.054
same,glycan array binding signal (z-score),[17],-0.159
same,glycan array binding signal (z-score),Gal(a1-3)GalNAc,2.32
same,glycan array binding signal (z-score),[18],9.44
same,glycan array binding signal (z-score),Gal(a1-4)Gal(b1-4)Glc,1.85
same,glycan array binding signal (z-score),[19],2.16
same,glycan array binding signal (z-score),[20],0.891
same,glycan array binding signal (z-score),[21],-0.659
same,glycan array binding signal (z-score),Gal(b1-3)GlcNAc6S,0.146
same,glycan array binding signal (z-score),[22],0.147
same,glycan array binding signal (z-score),[23],0.411
same,glycan array binding signal (z-score),[24],-0.618
same,glycan array binding signal (z-score),Gal(b1-4)GlcNAc,0.708
same,glycan array binding signal (z-score),[25],-0.702
same,glycan array binding signal (z-score),[26],-0.552
same,glycan array binding signal (z-score),[27],0.037
same,glycan array binding signal (z-score),[28],0.414
same,glycan array binding signal (z-score),[29],4.34
same,glycan array binding signal (z-score),Gal6S(b1-3)GlcNAc6S,-0.529
same,glycan array binding signal (z-score),[30],-0.513
same,glycan array binding signal (z-score),[31],2.47
same,glycan array binding signal (z-score),[32],-0.39
same,glycan array binding signal (z-score),GalNAc(b1-4)GlcNAc,8.76
same,glycan array binding signal (z-score),[33],-0.389
same,glycan array binding signal (z-score),[34],-0.443
same,glycan array binding signal (z-score),[35],0.144
same,glycan array binding signal (z-score),[36],0.541
same,glycan array binding signal (z-score),[37],1.26
same,glycan array binding signal (z-score),Neu5Ac(a2-3)Gal,-0.106
same,glycan array binding signal (z-score),[38],-0.011
same,glycan array binding signal (z-score),[39],-0.391
same,glycan array binding signal (z-score),[40],-0.571
same,glycan array binding signal (z-score),Neu5Ac(a2-3)GalNAc,-0.206
same,glycan array binding signal (z-score),[41],-0.165
same,glycan array binding signal (z-score),[42],0.243
same,glycan array binding signal (z-score),[43],-0.054
same,glycan array binding signal (z-score),[44],0.077
same,glycan array binding signal (z-score),[45],-0.58
same,glycan array binding signal (z-score),Neu5Ac(b2-6)GalNAc,-0.728
same,glycan array binding signal (z-score),[46],-0.145
